The text below walks through data of PMC12136788.

To fix the notation:
B1: 40924096_40924216_925_3pUTR_ENSMUSG00000028423_ENSMUST00000098143|mouse|control|control (ssRNA)
RNA: GGGAGUUCUACAGUCCGACGAUCUCGUUGGUCUUUCUCUAAGAUUAUCCUUUGGAAUGGGGGACAUGUUGGUUUUGGGCCCUGCAUUUAUAUGCCGCUGACUCUCCUGUUUUGGUGGGUUCCUGCCUGGCCGUGGUCUGGCCCCAACAGAGGAUUGAGCAUCA
B2: chr14:89307221:89307222:+_ENSG00000165533_ENST00000346301|hu_mus|hu_hu_hu_mus_False|98_98 (ssRNA)
RNA: GGGAGUUCUACAGUCCGACGAUCUCCUGUUUGGUUAGUUCCAGGGAGCUUCAAAGAUGUGCCAGGGCGUGGGACCUGAGCAAUAGCAUUUUCAUCCAGGAUCAUUUCAGCAAUUCCUUCCUGGUCCACAUCAAUUUCAUCUAUCAACAGAGGAUUGAGCAUCA
B3: chr7:151048522:151048523:+_ENSG00000013374_ENST00000566856|hu_mus|motif|central (ssRNA)
RNA: GGGAGUUCUACAGUCCGACGAUCCUGUUUCUUAUUUAUUACGAUCUUGAUGUAAUUUUCUUGAAAUCCGAAAGUUUCAGCGGUUUGACACCUCAGGUCUCUACCAGUGACAUGCAAGCGGGUCUCCAACAAGCUUUUCUUAUCCAACAGAGGAUUGAGCAUCA
B4: chr1:38489269:38489270:+_ENSG00000183520_ENST00000537711|hu_hu|FALSE|FALSE (ssRNA)
RNA: GGGAGUUCUACAGUCCGACGAUCUUUGAAGUUACUAGAAAACGACAACAGAUUUUUGAUACAGAAUGACAAGGCUUAUCUAUAACACGUCAACGUUUUCGACGACUCUGAAAUUUAUAAAUAGCUGGGGAGUUCACCGUUUCUCAACAGAGGAUUGAGCAUCA
B5: chr2:160775391:160775392:-_ENSMUSG00000057133_ENSMUST00000039782|mus_hu|motif|central (ssRNA)
RNA: GGGAGUUCUACAGUCCGACGAUCAAUGAGUCCAGGAGAUACUCCUGGGAUGAGAAAUGGGUUAAAAGCCACAGGACGGCGGGUAGUUAUUGCAGGUUCAGACUGAUCAGAAAAUGGACCUGGACCAGGCUUGUCCUCAGCUAACAACAGAGGAUUGAGCAUCA
B6: chr18:33597908:33597909:-_ENSMUSG00000042834_ENSMUST00000171533|mus_mus|FALSE|FALSE (ssRNA)
RNA: GGGAGUUCUACAGUCCGACGAUCUACAUCAAAAGAGUACAUGGGUAAAAUAUAGAUAUACAGACAAUUGAUGAACAUAAACUACUAGGCUUGUUACAUCUAAAUGAAGAAAAAAAAAAACCGUGGGGGGGACUCUCAGCCUCUCAACAGAGGAUUGAGCAUCA
B7: chr18:33597908:33597909:-_ENSMUSG00000042834_ENSMUST00000171533|mus_mus|motif|central (ssRNA)
RNA: B6 RNA with U82G, A83G, U85G, A86G
B8: chr2:29001751:29001752:+_ENSG00000213639_ENST00000296122|perfect_dup|motif|central (ssRNA)
RNA: GGGAGUUCUACAGUCCGACGAUCAGCCAAUAGCAAACAAAUGGUUUCCAAAGACUGCUUUCCUCUGUCCACAUAAUCUCCGGAGAAAAGAUAGUUGGCUUCUGGUGGGAAACCUCCAUAUUCAAAUAAUCUCAGUAAAUCUGUCAACAGAGGAUUGAGCAUCA
B9: chr2:160775391:160775392:-_ENSMUSG00000057133_ENSMUST00000039782|mus_hu|FALSE|FALSE (ssRNA)
RNA: B5 RNA with G77U, G78A, G80U, G81A
B10: chr3:35977374:35977375:+_ENSMUSG00000027710_ENSMUST00000011492|mus_hu|motif|central (ssRNA)
RNA: GGGAGUUCUACAGUCCGACGAUCCACAGGUAUCUUGGUGUUUUCAAAAUGGACUUCACAAGUGUUGGAGCCCCGAAUGCCGGAUUUAUCUUCGGGUUUCCCAUUAGUGACUCCACCAAAGUCUCUUUCUACUAUGAAUGCUGUCAACAGAGGAUUGAGCAUCA
B11: chr2:24917620:24917621:+_ENSMUSG00000006476_ENSMUST00000102931|mus_mus|motif|central (ssRNA)
RNA: GGGAGUUCUACAGUCCGACGAUCAGUAAUGCUGCUUCCCUUCAAAUUGUUUCAGGGGUGUAAAAAAAUUGCACUUAUUUCGGUGAACCCCAUGGAGGGGAUCCCCAAUGCUGCUGCCUCCAGGCGAGGCAUGACAGGUCAAUGCAACAGAGGAUUGAGCAUCA
B12: chr5:10264850:10264851:+_ENSG00000150753_ENST00000503026|hu_hu|FALSE|FALSE (ssRNA)
RNA: GGGAGUUCUACAGUCCGACGAUCUUCUCAAUGUCUUCAUUCUUCAGAUUCUCCAGGCUUACGAAUGUCAUCAAUCUUCAAAAUCAUUCUAACCAUUUGUGUUGCAAGAGAUAUCUGUUGCUUUUUGCCAAUCAAGGUUUCUAUCAACAGAGGAUUGAGCAUCA
B13: chr6:13786029:13786030:-_ENSMUSG00000048216_ENSMUST00000115492|mus_mus|FALSE|FALSE (ssRNA)
RNA: GGGAGUUCUACAGUCCGACGAUCAAAAACUCUCCAAUAGCAGGCCACCAGGUAGGGACCCCACAAGGUUAGGAAGAGGAAAGUCAUUAUAUAAAACAUUCUGCUGAUUCUUUUCUCCAUUUUGAACUCAUCCAAGACCAAUAGCAACAGAGGAUUGAGCAUCA
B14: chr4:34514055:34514056:+_ENSMUSG00000028291_ENSMUST00000084299|mus_mus|FALSE|FALSE (ssRNA)
RNA: GGGAGUUCUACAGUCCGACGAUCCUGGGGAGGAGGUGCAGCAAUAAACAUUUGUUAAAAAGACUGAUAGAAUAAAUAAAACUACCAAAAAAUAAUAAAGAAAAUCAUAUAAACCCAUUCUGAAACCCCAAGAAAAGUCCUGAACAACAGAGGAUUGAGCAUCA
B15: chr12:75046761:75046762:+_ENSMUSG00000021109_ENSMUST00000021530|mus_mus|FALSE|FALSE (ssRNA)
RNA: GGGAGUUCUACAGUCCGACGAUCAUAUAGAAAAUAUAAAUAGACUGCUGAGCCACCAGUGUCCAAAAAUAACCAACAGAAACAAAAACCCAACAAACAACAACAACUGAACAAAAACAUUAACAAUCAAAAGGAAUGAGAUUACAACAGAGGAUUGAGCAUCA
B16: chr4:34514055:34514056:+_ENSMUSG00000028291_ENSMUST00000084299|mus_mus|motif|central (ssRNA)
RNA: B14 RNA with U82G, A83G

Positions count from the first letter of the chain named. The full ranking holds about 24,000 sequences; the median of “enrichment r” is about 0.99, and the highest 2% start at about 3.7. Shown is part of a subset that was picked to be rich in the highest values.

The experiment deals with T1, UNK ZnF1-3 (human, UniProt Q9C0B0 31-174).
T1 sequence: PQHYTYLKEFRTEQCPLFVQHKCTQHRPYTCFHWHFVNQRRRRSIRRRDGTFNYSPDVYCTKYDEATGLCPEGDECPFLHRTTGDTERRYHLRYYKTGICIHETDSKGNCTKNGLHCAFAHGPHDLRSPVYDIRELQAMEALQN
Description: nsRBNS (natural sequence RNA bind-n-seq); RBNS binding buffer (assumed for nsRBNS): 25 mM Tris pH 7.5, 150 mM KCl, 3 mM MgCl2, 0.01% Triton X-100, 500 ug/ml BSA, 20 U/ml SUPERase-In, 4 C; UNK is unkempt and MSI1 is Musashi-1; names of the RNAs are library labels; protein concentration not given here; high values mean tight binding.
The molecule B1 had a binding signal of 0.527 enrichment R.

B2 yielded a binding signal of 0.79 enrichment R.

For the molecule B3, the binding signal was found to be 0.692 enrichment R.

The molecule B4 yielded a binding signal of 1.2 enrichment R.

In turn, B5 had a binding signal of 1.1 enrichment R.

On to B6, for which the binding signal came out at 7.83 enrichment R.

Molecule B7 registered a binding signal of 6.83 enrichment R.

Regarding B8, the binding signal was determined as 1.36 enrichment R.

B9 registered a binding signal of 0.911 enrichment R.

Molecule B10 displayed a binding signal of 0.637 enrichment R.

Regarding B11, the binding signal was determined as 1.02 enrichment R.

Regarding B12, the binding signal is 0.579 enrichment R.

The molecule B13 came in with a binding signal of 1.71 enrichment R.

B14 yielded a binding signal of 8.55 enrichment R.

B15 returned a binding signal of 3.57 enrichment R.

Consider B16, for which the binding signal stood at 15.2 enrichment R.
